Measured potencies and affinities stand elsewhere. Inconclusive results are not listed.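 Rule for the calls: active = in every test run, a fitted half-maximal concentration for signal decrease at or below twice the highest tested concentration; inconclusive = runs disagree, flat 30 to 70% decrease, or poor fit; inactive = the rest.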
Experiment: miR-122 activators in hepatoma reporter cells, dose response, cell-based, Huh7 psiCHECK-miR122, Renilla luciferase, cherry-picked (AID 651956);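 note: Renilla luciferase from a miR-122 sensor reporter so lower signal means miR-122 activation; 0% = median neutral control wells and -100% = median positive control wells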
Conditions: 48 h; series mostly up to 35 µM; activity change, negative = signal decrease: at the top concentration

Activity change, negative = signal decrease, inactive:
CC(C)C(=O)Nc1ccc2c(c1)C(=O)N(C)[C@@H]1CC[C@H](CC(=O)NCC3CC3)O[C@H]1CO2 -7.96%
COc1ccc(NC(=O)COC(=O)CCCc2c[nH]c3ccccc23)cc1 -11.8%
CNC[C@H]1Oc2cc(C#CC3CCCCC3)ccc2S(=O)(=O)N([C@H](C)CO)C[C@@H]1C -132%
O=C(CC(F)(F)F)N1C[C@@H]2[C@H](c3ccccc31)[C@@H](CO)N2C(=O)C1CCCC1 -32.5%
CN(C(=O)C12CC3CC(CC(C3)C1)C2)C1CCS(=O)(=O)C1 (stereo unspecified) 24.3%
CN(C[C@H]1[C@H](c2ccccc2)[C@@H](CO)N1CC1CC1)C(=O)c1cccc(F)c1 105% [at 30 µM]
CCCCC(=O)NC(c1ccccc1OC)c1ccc2cccnc2c1O (stereo unspecified) 4.09%
CC(=O)N(C[C@@H]1N[C@@H](CO)[C@H]1c1ccc(-c2ccccc2)cc1)C(C)C 50.3%
COc1ccc(CC(NC(C)=O)C(=O)N2CCN(C(=O)N(C(C)C)C(C)C)CC2)cc1 (stereo unspecified) 13.5%
CN1C(=O)c2cc(NC(=O)C3CCOCC3)ccc2OC[C@H]2O[C@H](CC(=O)NCc3ccc4c(c3)OCO4)CC[C@@H]21 -23.7%
Fc1ccccc1-c1nc(-c2ccncc2)no1 44.4%
CCC(=O)N1[C@H](CN(C(C)C)S(C)(=O)=O)[C@@H](c2ccccc2)[C@@H]1CO -31.1%
CCN(C[C@H]1N[C@H](CO)[C@H]1c1ccc(C2=CCCC2)cc1)C(=O)c1cccnc1 60.6%
COc1cccc(C(=O)Nc2ccc3c(c2)C(=O)N(C)[C@H]2CC[C@H](CC(=O)NCc4ccc(F)cc4)O[C@@H]2CO3)c1 60.8%
CCCC(=O)Nc1ccc2c(c1)C(=O)N(C)[C@H]1CC[C@H](CC(=O)NCCN3CCCCC3)O[C@@H]1CO2 -37.7%
CCCNC(=O)C[C@H]1CC[C@H]2[C@@H](COc3ccc(NC(=O)c4cc(F)cc(F)c4)cc3C(=O)N2C)O1 50.3%
COCCNC(=O)C[C@@H]1CC[C@@H]2[C@H](COc3ccc(NS(=O)(=O)c4ccc(Cl)cc4)cc3C(=O)N2C)O1 10.6%
CNC(=O)C[C@@H]1CC[C@@H]2[C@H](COc3ccc(NC(=O)c4cccc(OC)c4)cc3C(=O)N2C)O1 16.2%
CN1C(=O)c2cc(NC(=O)c3ccc4c(c3)OCO4)ccc2OC[C@H]2O[C@@H](CC(=O)O)CC[C@@H]21 -34%
C[C@H](CO)N1C[C@H](C)[C@@H](CN(C)Cc2ccc(C(F)(F)F)cc2)Oc2ccc(NS(=O)(=O)c3ccc(Cl)cc3)cc2CC1=O -112% [at 30 µM]
CN1C(=O)c2cc(NC(=O)c3cccs3)ccc2OC[C@@H]2O[C@@H](CC(=O)O)CC[C@@H]21 41.8%
C[C@H](NC(=O)C[C@@H]1CC[C@H]2[C@H](COc3ccc(NS(=O)(=O)c4ccc(Cl)cc4)cc3C(=O)N2C)O1)c1ccccc1 70.4%
CCOc1ccc(-c2nnc(SCC(=O)Nc3ccc4c(c3)c3ccccc3n4CC)n2N)cc1 71.1%
CCNC(=O)Nc1ccc2c(c1)C(=O)N(C)[C@H]1CC[C@@H](CC(=O)NCCOC)O[C@@H]1CO2 128%
CN(C[C@H]1N[C@@H](CO)[C@H]1c1ccc(-c2cccc(F)c2)cc1)C(=O)C1CCC1 282%
CCCNC(=O)C[C@@H]1CC[C@@H]2[C@@H](COc3ccc(NC(=O)Nc4ccccc4F)cc3C(=O)N2C)O1 -17%
CN1C(=O)c2cc(NC(=O)c3ccccc3F)ccc2OC[C@H]2O[C@@H](CC(=O)NCc3ccc4c(c3)OCO4)CC[C@@H]21 -23.1%
c1cnc(N2CCN(Cc3c[nH]c4ccccc34)CC2)nc1 -24.5%
COC(=O)C[C@H]1CC[C@@H]2[C@@H](COc3ccc(NC(=O)c4cnccn4)cc3C(=O)N2C)O1 -5.79%
CCNC(=O)C[C@H]1CC[C@H]2[C@H](COc3ccc(NS(C)(=O)=O)cc3C(=O)N2C)O1 -8.52%
COC(=O)C[C@@H]1CC[C@@H]2[C@@H](COc3ccc(NS(=O)(=O)c4ccccc4F)cc3C(=O)N2C)O1 -2.68%
N#CC1=C(N)Oc2c(ccc3cccnc23)C1c1ccccc1 (stereo unspecified) 13.3%
CNC(=O)C[C@H]1CC[C@H]2[C@H](COc3ccc(NC(=O)c4cccc(F)c4)cc3C(=O)N2C)O1 177%
COC(=O)c1nn(-c2ccccc2)c(Sc2ccc(Cl)cc2)c1/C=N/O 94.2%
CCC(=O)N1[C@H](CO)[C@@H](c2ccccc2)[C@H]1CN(C(C)C)S(C)(=O)=O -18.1%
COc1ccc(C#Cc2ccc3c(c2)O[C@@H](CN(C)C(=O)CN2CCOCC2)[C@@H](C)CN([C@H](C)CO)S3(=O)=O)cc1 14.7%

From PubChem BioAssay AID651956 (Broad Institute, 2012)
